# Data published in PubChem BioAssay (NCI).
# “And” between values parts separate entries of the source, which are not always exact repeats. Identical values can stand only once. Compounds without any hit were thinned out: in the full panel of roughly 83,000, 20% have a hit.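 Plates (96-well) were seeded with cells, treated with compound at one concentration, and incubated for 48 hours before percent growth was determined.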 Values without a mark were called inactive. The source made the active and inactive calls. How the source made its calls: active means growth percent below 10; inactive means the rest.
# Test system: MDA-MB-468 breast
# Experiment: NCI-60 one-dose screen, 48 h (100 = growth as untreated, 0 = no growth, -100 = all killed)
# Conditions: 10 µM unless noted
row,SMILES,growth
1,CN(C)CC(=O)c1ccc2cc(Br)c3ccccc3c2c1,72.1%
2,O=C(Nc1ccccc1O)c1ccccc1Nc1ccnc(C(F)(F)F)c1,116%
3,Clc1ccc2c(NCCNc3nc(-c4ccccc4)cc(-c4ccccc4)n3)ccnc2c1,-53.8% (active)
4,Clc1ccc(COc2ccc(Nc3ncnc4onc(-c5ccccc5)c34)cc2)cc1,78.5%
5,CCN(CC)c1ccc2nc3ccc(N=Nc4ccc(O)cc4)cc3[n+](-c3ccccc3)c2c1,-60.7% (active)
6,Oc1cccc(-c2nc(N3CCOCC3)c3c4c(sc3n2)CCCC4)c1,46.1%
7,NNC(=O)c1ccc(C(=O)NN)cc1,102%
8,O=C(CCCNC(=O)c1nc(-c2ccccc2)n(-c2ccccc2)n1)NO,98.8%
9,Fc1ccc(CNCCNc2ncnc3c2cnn3-c2ccccc2)cc1,81.4%
10,C#CC[C@H](N)C(=O)O,101% [20 µM]
11,CCC(CC)(N(CC(=O)O)CC(=O)O)C(CC)(CC)N(CC(=O)O)CC(=O)O,127%
12,O=c1c(-c2ccc3c(c2)OCO3)coc2c(CO)c(O)ccc12,-14.5% (active)
13,O=C(OCC1CC2(Cl)C(Cl)=C(Cl)C1(Cl)C2(Cl)Cl)C1C(C(=O)OCC2CC3(Cl)C(Cl)=C(Cl)C2(Cl)C3(Cl)Cl)C2(Cl)C(Cl)=C(Cl)C1(Cl)C2(Cl)Cl (stereo not given),107%
14,CN1CCN(c2ccc(NC3=C(Cl)C(=O)c4ncccc4C3=O)cc2C#N)CC1,-65% (active)
15,CN1C(=O)/C(=C/c2ccc(C(=O)Nc3ncc(Cc4cccc(C(F)(F)F)c4)s3)cc2)SC1=S,-2.76% (active)
16,COc1ccc(C2=NN(C(C)=O)C(c3cccc(Nc4ccnc5cc(Cl)ccc45)c3)C2)cc1 (stereo not given),38.9%
17,COc1ccccc1/C=C/C(=O)c1nnn(-c2ccc(C(=O)O)cc2)c1C,74.5%
18,O=C(Cn1cc(COc2ncnc3c2cnn3-c2ccccc2)nn1)Nc1cccc2ccccc12,86.5%
19,COc1ccc(NC(=O)[C@@H]2C[C@H]2c2ccccc2)c(C(N)=O)c1,101%
20,CC1=CC(C)(C)NC(=S)N1c1ccc(Cl)cc1,97.6% and 105%

row,SMILES,growth
1,CC1=C([Se]CC(OC(=O)[C@@H](CSSC(C)(C)C)NC(=O)C(C)(C)C)C(=O)NCCCCCC(=O)OCc2ccccc2)C(=O)c2ccccc2C1=O (stereo not given in full),-21.9% (active)
2,O=C(Nc1cccc(-n2cc(-c3ccncc3)c(-c3cc(O)cc(Cl)c3)n2)c1)c1cc(C(F)(F)F)cc(C(F)(F)F)c1,31.2%
3,C=C1CC/C=C(\C)C(=O)C[C@@H]2[C@@H]1CC2(C)C,79.1%
4,Cc1ccc(Cn2c(N3CCC(C(=O)NCc4cccs4)CC3)nc3ccccc32)cc1,95.3%
5,COc1cc(OCc2cccc(-c3ccc4c(c3)OCCO4)c2C)cc(OC)c1C=O,21.8%
6,CCOC(=O)CC1CSC(N/N=C/c2ccc(-n3cccn3)cc2)=N1 (stereo not given),95.3%
7,COc1ccc2c(c1)C(=O)/C(=C/c1ncc([N+](=O)[O-])n1C)O2,-12.4% (active)
8,CCNc1nc(O)c(/C=C2\C=Nc3ncccc32)s1,-34.7% (active)
9,Cc1ccc(-n2c(-c3cc4c([nH]c5ccccc54)c(-c4cccc(O)c4)n3)n[nH]c2=S)cc1,-32.3% (active)
10,COc1ccc(C[n+]2c3ccccc3n3c4ccc(N)cc4ccc32)c(OC)c1OC,-22.5% (active)
11,Cc1nn(-c2ccccc2)c(Oc2c(Cl)cccc2Cl)c1/C=N/N=c1\sc2ccccc2n1C,39.7%
12,O=C1/C(=C/c2ccccc2)COc2ccc(O)cc21,87.8%
13,C[n+]1c(/C=C/c2c(O)ccc3ccccc23)ccc2ccccc21,-16.1% (active)
14,CCCCOc1nc2ccccc2cc1C1CNC(=O)c2ccccc2N1 (stereo not given),-1.81% (active)
15,COc1ccc(C(=O)/C=C/c2cc3c(c(OC)c2)OCC(=O)N3)cc1,42.3%
16,O=C(Nc1ccccc1OC(=O)c1ccccc1)c1ccccc1,59%
17,Cc1cc(N)c2ccccc2[n+]1CCCCCCCCCC[n+]1c(C)cc(N)c2ccccc21,-55.7% (active)
18,COc1ccc2c(c1)/C(=C\c1c[nH]c3ccc(F)cc13)C(=O)N2,2.93% (active)
19,O=C(N/N=C\c1cc(Br)ccc1O)c1ccncc1,24%
20,CCOC(=O)CC(c1ccccc1)C(C#N)c1ccccc1 (stereo not given),101%
